Test results reported in PubChem BioAssay (NCATS).
Values joined by “and” are separate entries in the source; they are usually repeats but may differ in a detail not shown here. Equal entries are not always repeated. A number with no mark means an inactive call. Results filed as inconclusive are left out. Active and inactive are the calls of the source.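 The calls were made as follows, unless noted: active = compounds whose dose series gives a full or clear partial fitted curve of increased nuclear translocation; inconclusive = weak partial curve or effect only at the top dose; inactive = no dose-dependent translocation response.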

Experiments:
[1] = target: Glucocorticoid receptor (Homo sapiens) (UniProt P04150); test: GR-GFP Redistribution (AID 450); conditions: U2OS GR-GFP nuclear translocation, laser cytometry, 2 h; also: potency is read from the fitted curve at half-maximal effect
[2] = target: Glucocorticoid receptor (Homo sapiens) (UniProt P04150); test: GR-EFC Redistribution (AID 451; calls by dose curve; also: potency is read from the fitted curve at half-maximal effect); conditions: CHO-K1 GR-EFC translocation, beta-gal luminescence, 2 h
Method in brief: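 Translocation of GR-ED fusion to nuclear EA restores b-gal, read by luminescence after 1 h room-temperature detection. Engineered CHO-K1 biosensor cells, 1,000/well, exposed 2 h at 37 C to titrations up to 46 uM final.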

[3] = target: Mitogen-activated protein kinase 10 (Mus musculus) (UniProt Q61831); test: JNK3 AlphaScreen Assay (AID 530; active = well fitted curve in either direction with a large enough effect, not every such curve was filed as active;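 also: kinase came from lysate of stimulated human HepG2 cells; signal reports phosphorylation of biotinylated GST-cJun 1-79 at Ser73 with 10 µM ATP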); conditions: JNK3 lysate, c-Jun phosphorylation; series mostly up to 57.1 µM
Method in brief: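 Room-temperature AlphaScreen kinase assay; pre-activated HepG2 lysate as JNK3 source, biotin-GST-cJun(1-79) substrate, 10 uM ATP, compound 15 min preincubation.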

Glucocorticoid receptor (Homo sapiens), sequence (P04150 whole entry, looked up, the tested form may be a part): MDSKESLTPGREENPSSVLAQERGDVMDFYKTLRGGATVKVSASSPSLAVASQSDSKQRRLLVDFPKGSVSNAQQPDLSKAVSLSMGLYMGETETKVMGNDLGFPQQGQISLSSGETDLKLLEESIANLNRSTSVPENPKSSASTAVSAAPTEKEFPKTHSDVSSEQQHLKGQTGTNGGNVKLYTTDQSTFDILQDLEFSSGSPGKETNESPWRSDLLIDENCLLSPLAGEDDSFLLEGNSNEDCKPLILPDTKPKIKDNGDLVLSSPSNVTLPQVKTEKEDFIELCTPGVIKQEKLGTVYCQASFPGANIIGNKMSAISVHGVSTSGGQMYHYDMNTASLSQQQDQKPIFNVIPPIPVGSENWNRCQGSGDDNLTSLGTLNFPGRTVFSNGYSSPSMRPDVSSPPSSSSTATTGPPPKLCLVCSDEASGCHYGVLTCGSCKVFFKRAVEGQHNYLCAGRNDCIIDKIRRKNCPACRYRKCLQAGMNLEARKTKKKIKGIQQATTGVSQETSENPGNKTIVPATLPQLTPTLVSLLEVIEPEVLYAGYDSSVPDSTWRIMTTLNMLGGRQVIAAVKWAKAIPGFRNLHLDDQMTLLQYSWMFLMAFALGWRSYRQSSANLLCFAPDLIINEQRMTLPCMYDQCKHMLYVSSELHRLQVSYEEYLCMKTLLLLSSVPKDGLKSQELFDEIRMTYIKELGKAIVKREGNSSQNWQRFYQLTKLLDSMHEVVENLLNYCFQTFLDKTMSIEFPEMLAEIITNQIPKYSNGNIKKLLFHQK

## CCc1cccc(N(C)C(N)=Nc2cccc3ccccc23)c1
[1]
  Potency: > 46 µM
[2]
  Potency: > 46 µM
[3]
  Potency: inactive

## C[C@]12CCC(=O)C=C1CC[C@@H]1[C@@H]2C(=O)C[C@@]2(C)[C@H]1CC[C@]2(O)C(=O)CO
[1]
  Potency: 0.818 µM (active)

## CCCC(C(=O)OCCN(CC)CC)(c1ccccc1)c1ccccc1
[1]
  Potency: > 46 µM and > 20.6 µM
[2]
  Potency: > 46 µM and > 20.6 µM
[3]
  Potency: inactive

## CC(=O)OCC1=C(C(=O)O)N2C(=O)[C@@H](NC(=O)Cc3cccs3)[C@H]2SC1
[1]
  Potency: > 20.6 µM

## O=C(O)CP(=O)(O)O
[1]
  Potency: > 46 µM
[2]
  Potency: > 46 µM and > 9.22 µM
[3]
  Potency: inactive

## CCN(CC)CCNC(=O)c1ccc(NC(C)=O)cc1
[1]
  Potency: > 46 µM and > 20.6 µM
[2]
  Potency: > 46 µM

## COc1ccc(CCN(C)CCCC(C#N)(c2cc(OC)c(OC)c(OC)c2)C(C)C)cc1OC (stereo not given)
[1]
  Potency: > 20.6 µM

## CCOC(=O)C1=C(C)NC(C)=C(C(=O)OC)C1c1cccc(Cl)c1Cl (stereo not given)
[1]
  Potency: > 20.6 µM

## CC(=O)OC(C)C[N+](C)(C)C (stereo not given)
[1]
  Potency: > 20.6 µM

## CO[C@@]1(NC(=O)CSCC#N)C(=O)N2C(C(=O)O)=C(CSc3nnnn3C)CS[C@@H]21
[1]
  Potency: > 20.6 µM

## COCCCC/C(=N\OCCN)c1ccc(C(F)(F)F)cc1
[1]
  Potency: > 20.6 µM

## C[C@]12CCC(=O)C=C1CC[C@@H]1[C@@H]2CC[C@@]2(C)[C@H]1CC[C@]2(O)C(=O)CO
[1]
  Potency: 0.0458 µM (active)

## COCCc1ccc(OCC(O)CNC(C)C)cc1 (stereo not given)
[1]
  Potency: > 20.6 µM

## CN(C)CCN(Cc1cccs1)c1ccccn1
[1]
  Potency: > 46 µM and > 20.6 µM
[2]
  Potency: > 46 µM and > 20.6 µM

## CCN1CCc2nc(N)oc2CC1
[1]
  Potency: > 46 µM
[2]
  Potency: > 46 µM

## O=C(O)CN(CCN(CC(=O)O)CC(=O)O)CCN(CC(=O)O)CC(=O)O
[1]
  Potency: > 46 µM and > 20.6 µM
[2]
  Potency: > 46 µM and > 20.6 µM
[3]
  Potency: inactive

## CN(C)C(=O)Oc1ccc[n+](C)c1
[1]
  Potency: > 46 µM and > 20.6 µM
[2]
  Potency: > 46 µM
[3]
  Potency: inactive

## C[C@]12C=CC(=O)C=C1CC[C@H]1[C@@H]3C[C@@H](O)[C@](O)(C(=O)CO)[C@@]3(C)C[C@H](O)[C@@]12F
[1]
  Potency: 0.148 µM (active)

## CC1=C(C)C(=O)C(CCCCC#CCCCC#CCO)=C(C)C1=O
[1]
  Potency: > 46 µM and > 20.6 µM
[2]
  Potency: > 46 µM

## COc1ccc2c(c1OC)C(=O)O[C@@H]2[C@H]1c2c(cc3c(c2OC)OCO3)CCN1C
[1]
  Potency: > 46 µM and > 20.6 µM
[2]
  Potency: > 46 µM

## CC(=O)Nc1nnc(S(N)(=O)=O)s1
[1]
  Potency: > 46 µM and > 20.6 µM
[2]
  Potency: > 46 µM and > 20.6 µM
[3]
  Potency: inactive

## CN(C(=O)CCCOc1ccc2[nH]c(=O)ccc2c1)C1CCCCC1
[1]
  Potency: > 46 µM
[2]
  Potency: > 46 µM
[3]
  Potency: inactive

## Cc1ccc(Cl)c(Nc2ccccc2C(=O)O)c1Cl
[1]
  Potency: > 46 µM and > 20.6 µM
[2]
  Potency: > 46 µM and > 20.6 µM
[3]
  Potency: inactive

## CCCN(CCC)CCc1cccc2c1CC(=O)N2
[1]
  Potency: > 46 µM
[2]
  Potency: > 46 µM
[3]
  Potency: inactive

## COc1cc2c(cc1OC)-c1cc(=Nc3c(C)cc(C)cc3C)n(C)c(=O)n1CC2
[1]
  Potency: > 46 µM
[2]
  Potency: > 46 µM
[3]
  Potency: inactive

## CCCN(CCC)C(=O)C(CCC(=O)O)NC(=O)c1ccccc1 (stereo not given)
[1]
  Potency: > 20.6 µM

## Fc1ccc(C(c2ccc(F)cc2)N2CCN(C/C=C/c3ccccc3)CC2)cc1
[1]
  Potency: > 20.6 µM

## c1cnc(N2CCN(Cc3ccc4c(c3)OCO4)CC2)nc1
[1]
  Potency: > 46 µM and > 20.6 µM
[2]
  Potency: > 46 µM and > 20.6 µM
[3]
  Potency: inactive

## CN(C)[C@@H]1C(=O)C(C(N)=O)=C(O)[C@@]2(O)C(=O)C3=C(O)c4c(O)ccc(Cl)c4[C@@H](O)[C@H]3C[C@@H]12
[1]
  Potency: > 20.6 µM

## COc1ccc([C@@H]2Sc3ccccc3N(CCN(C)C)C(=O)[C@@H]2OC(C)=O)cc1
[1]
  Potency: > 46 µM and > 20.6 µM
[2]
  Potency: > 46 µM

## COCCOC(=O)C1=C(C)NC(C)=C(C(=O)OC(C)C)C1c1cccc([N+](=O)[O-])c1 (stereo not given)
[1]
  Potency: > 20.6 µM

## Cc1nc2ccccn2c(=O)c1CCN1CCC(C(=O)c2ccc(F)cc2)CC1
[1]
  Potency: > 46 µM and > 20.6 µM
[2]
  Potency: > 46 µM

## C[N+](C)(C)CCCCCCCCCC[N+](C)(C)C
[1]
  Potency: > 46 µM and > 20.6 µM
[2]
  Potency: > 46 µM and > 20.6 µM
[3]
  Potency: inactive

## CC(C)(Oc1ccc(CCNC(=O)c2ccc(Cl)cc2)cc1)C(=O)O
[1]
  Potency: > 20.6 µM
[2]
  Potency: > 20.6 µM
[3]
  Potency: inactive

## CCN(CC)CCNC(=O)c1cc(S(C)(=O)=O)ccc1OC
[1]
  Potency: > 46 µM and > 20.6 µM
[2]
  Potency: > 46 µM and > 20.6 µM
[3]
  Potency: inactive

## O=C1NCN(c2ccccc2)C12CCN(CCCC(c1ccc(F)cc1)c1ccc(F)cc1)CC2
[1]
  Potency: > 46 µM and > 20.6 µM
[2]
  Potency: > 46 µM and > 20.6 µM
[3]
  Potency: inactive

## CCCCNc1ccc(C(=O)OCCN(C)C)cc1
[1]
  Potency: > 46 µM and > 20.6 µM
[2]
  Potency: > 46 µM and > 20.6 µM
[3]
  Potency: inactive

## Cc1nc2c([nH]1)c(=O)n(C)c(=O)n2Cc1ccco1
[1]
  Potency: > 46 µM
[2]
  Potency: > 46 µM
[3]
  Potency: inactive

## Cc1ccc(S(=O)(=O)NC(=O)NN2CCCCCC2)cc1
[1]
  Potency: > 46 µM and > 20.6 µM
[2]
  Potency: > 46 µM and > 20.6 µM
[3]
  Potency: inactive

## O=C(CCNNC(=O)c1ccncc1)NCc1ccccc1
[1]
  Potency: > 46 µM and > 20.6 µM
[2]
  Potency: > 46 µM and > 20.6 µM
[3]
  Potency: inactive

## C[N+](C)(C)CCOC(=O)CCC(=O)OCC[N+](C)(C)C
[1]
  Potency: > 46 µM
[2]
  Potency: > 46 µM
[3]
  Potency: inactive

## NC(N)=NC(=O)Cc1c(Cl)cccc1Cl
[1]
  Potency: > 46 µM and > 20.6 µM
[2]
  Potency: > 46 µM and > 20.6 µM
[3]
  Potency: inactive

## C[n+]1cc2c3c(ccc2c2ccc4cc5c(cc4c21)OCO5)OCO3
[1]
  Potency: 6.57 µM (active)
[2]
  Potency: > 46 µM and > 20.6 µM
[3]
  Potency: inactive

## CN(C)CCCN1c2ccccc2Sc2ccc(C(F)(F)F)cc21
[1]
  Potency: > 46 µM and > 20.6 µM
[2]
  Potency: > 46 µM and > 20.6 µM
[3]
  Potency: inactive

## C#CCN(C)CCCOc1ccc(Cl)cc1Cl
[1]
  Potency: > 46 µM and > 20.6 µM
[2]
  Potency: > 46 µM and > 20.6 µM
[3]
  Potency: inactive

## O=C(CCCN1CCC(O)(c2cccc(C(F)(F)F)c2)CC1)c1ccc(F)cc1
[1]
  Potency: > 46 µM
[2]
  Potency: > 46 µM
[3]
  Potency: inactive

## c1cc(CN2CCCCC2)cc(OCCCNc2nc3ccccc3s2)c1
[1]
  Potency: > 46 µM
[2]
  Potency: > 46 µM
[3]
  Potency: inactive

## CN(C)CCOC(=O)COc1ccc(Cl)cc1
[1]
  Potency: > 46 µM and > 20.6 µM
[2]
  Potency: > 46 µM and > 20.6 µM
[3]
  Potency: inactive

## Brc1c(NC2=NCCN2)ccc2nccnc12
[1]
  Potency: > 46 µM and > 20.6 µM
[2]
  Potency: > 46 µM
[3]
  Potency: inactive

## CN1CCN(CC(=O)N2c3ccccc3C(=O)Nc3cccnc32)CC1
[1]
  Potency: > 46 µM and > 20.6 µM
[2]
  Potency: > 46 µM and > 20.6 µM
[3]
  Potency: inactive

## O=C(O)CN(CCOCCOCCN(CC(=O)O)CC(=O)O)CC(=O)O
[1]
  Potency: > 46 µM
[2]
  Potency: > 46 µM
[3]
  Potency: inactive

## CN(C)CC/C=C1\c2ccccc2COc2ccccc21
[1]
  Potency: > 46 µM and > 20.6 µM
[2]
  Potency: > 46 µM and > 20.6 µM
[3]
  Potency: inactive

## CCN(CC)CCOCCOC(=O)C1(c2ccccc2)CCCC1
[1]
  Potency: > 46 µM and > 20.6 µM
[2]
  Potency: > 46 µM and > 20.6 µM
[3]
  Potency: inactive

## CC(=O)Oc1cc(C(C)C)c(OCCN(C)C)cc1C
[1]
  Potency: > 46 µM and > 20.6 µM
[2]
  Potency: > 46 µM and > 20.6 µM
[3]
  Potency: inactive

## CCNC(=O)N1CCN(CCCC(c2ccc(F)cc2)c2ccc(F)cc2)CC1
[1]
  Potency: > 46 µM
[2]
  Potency: > 46 µM
[3]
  Potency: inactive
